Test results: PubChem BioAssay AID1159580 (chemical genetic matrix, 2015)
Values joined by “and” are separate entries in the source; they are usually repeats but may differ in a detail not shown here. Identical values can stand only once. Out of some 5,500 compounds screened, about 2,000 (36%) were called active. Inconclusive results (about 18%) are left out. No stated cut-off is given here; in the data, active means normalized growth mostly below about 0.91 (no sharp cut-off); inconclusive means no clear call, values can overlap the other calls; inactive means mostly above about 0.92. The list shows a part of the results.

Assay: chemical genetic growth profiling, strain panel (AID 1159580);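 further: tested at 20 µM; growth read once vehicle control cultures reached saturation at 30 °C; 1 = growth at the plate median or of vehicle wells; lower values mean less growth of the strain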
Conditions: S. cerevisiae deletion strains, growth OD

Measured: normalized growth

CC1(C)CC[C@]2(C(=O)O)CC[C@]3(C)C(=CCC4[C@@]5(C)CC[C@@H](O)C(C)(C)C5CC[C@]43C)C2C1 (stereo partly drawn)
inactive: locus YAL021C, strain ccr4, active compounds read low 1.02 | locus YAL026C, strain drs2, active compounds read low 1.01 | locus YAL030W, strain snc1, active compounds read low 1.03 | locus YBL061C, strain skt5, active compounds read low 1.01 | locus YBR009C, strain hhf1, active compounds read low 0.995 | locus YBR021W, strain FUR4, active compounds read low 1.02 | locus YBR023C, strain chs3, active compounds read low 1.01 | locus YBR171W, strain sec66, active compounds read low 1.05 | locus YBR229C, strain ROT2, active compounds read low 1.01 | locus YBR231C, strain swc5, active compounds read low 1.02 | locus YBR279W, strain paf1, active compounds read low 1.01 | locus YCL011C, strain gbp2, active compounds read low 1.01 | locus YCL016C, strain dcc1, active compounds read low 1.03 | locus YCL029C, strain bik1, active compounds read low 1.01 | locus YCL069W, strain vba3, active compounds read low 1.02 | locus YCR088W, strain abp1, active compounds read low 1.01 | locus YDL005C, strain med2, active compounds read low 1.03 | locus YDL035C, strain GPR1, active compounds read low 1.01 | locus YDL040C, strain nat1, active compounds read low 1.01 | locus YDL074C, strain BRE1, active compounds read low 1.06 | locus YDL101C, strain DUN1, active compounds read low 1.02 | locus YDL134C, strain PPH21, active compounds read low 1.04 | locus YDL185W, strain tfp1, active compounds read low 1.02 | locus YDR001C, strain nth1, active compounds read low 1.01 | locus YDR069C, strain doa4, active compounds read low 1.05 | locus YDR101C, strain arx1, active compounds read low 0.991 | locus YDR137W, strain rgp1, active compounds read low 1.07 | locus YDR150W, strain NUM1, active compounds read low 1.01 | locus YDR159W, strain sac3, active compounds read low 1.04 | locus YDR162C, strain NBP2, active compounds read low 1.05 | locus YDR195W, strain ref2 0.987 | locus YDR297W, strain sur2, active compounds read low 1 | locus YDR318W, strain mcm21, active compounds read low 1.02 | locus YDR334W, strain swr1, active compounds read low 1.03 | locus YDR335W, strain msn5, active compounds read low 1.02 | locus YDR388W, active compounds read low 1.02 | locus YDR392W, strain spt3, active compounds read low 1.03 | locus YDR502C, strain sam2, active compounds read low 1.02 | locus YEL003W, strain gim4, active compounds read low 1.02 | locus YEL037C, strain rad23, active compounds read low 1.01 | locus YEL061C, strain CIN8 (second series), active compounds read low 1 | locus YER015W, strain faa2, active compounds read low 1.01 | locus YER016W, strain bim1, active compounds read low 1.03 | locus YER110C, active compounds read low 1.02 | locus YER111C, strain swi4, active compounds read low 1.01 | locus YER155C, strain BEM2 (second series), active compounds read low 1.02 | locus YER155C, strain BEM2, active compounds read low 1.01 | locus YER167W, strain BCK2, active compounds read low 1.01 | locus YFR010W, strain ubp6, active compounds read low 1.01 | locus YGL078C, strain dbp3, active compounds read low 1.04 | locus YGL086W, strain mad1, active compounds read low 1.03 | locus YGL167C, strain pmr1, active compounds read low 1.03 | locus YGL173C, strain kem1, active compounds read low 1.02 | locus YGL227W, strain vid30, active compounds read low 1.01 | locus YGL240W, strain doc1, active compounds read low 1.03 | locus YGL248W, strain PDE1, active compounds read low 1.02 | locus YGL253W, strain hxk2, active compounds read low 1.01 | locus YGR135W, strain pre9, active compounds read low 1.02 | locus YGR229C, strain SMI1, active compounds read low 1.05 | locus YGR252W, strain gcn5, active compounds read low 0.944 | locus YHR013C, strain ard1, active compounds read low 1.04 | locus YHR027C, strain rpn1, active compounds read low 1.02 | locus YHR030C, strain SLT2, active compounds read low 1.01 and 1.02 | locus YHR079C, strain IRE1 (second series), active compounds read low 1.01 | locus YHR079C, strain IRE1, active compounds read low 1.05 | locus YHR094C, strain hxt1, active compounds read low 1.01 | locus YHR129C, strain ARP1, active compounds read low 1.01 | locus YHR142W, strain chs7, active compounds read low 1.02 | locus YHR200W, strain rpn10, active compounds read low 1.01 | locus YIL066C, strain RNR3, active compounds read low 1.03 | locus YIL073C, strain SPO22, active compounds read low 1.05 | locus YIL125W, strain kgd1, active compounds read low 1.01 | locus YJL092W, strain hpr5, active compounds read low 1.02 | locus YJL095W, strain BCK1 (second series), active compounds read low 1.03 | locus YJL095W, strain BCK1, active compounds read low 1.05 and 1.02 | locus YJL115W, strain asf1, active compounds read low 1.01 | locus YJL129C, strain trk1, active compounds read low 1.04 | locus YJL134W, strain LCB3, active compounds read low 1.01 | locus YJL154C, strain vps35, active compounds read low 1.01 | locus YJL164C, strain tpk1, active compounds read low 1.02 | locus YJL166W, strain qcr8, active compounds read low 1.02 | locus YJL168C, strain set2, active compounds read low 1.02 | locus YJL187C, strain SWE1 (second series), active compounds read low 1.04 | locus YJR043C, strain POL32, active compounds read low 1 | locus YJR066W, strain TOR1, active compounds read low 0.982 | locus YKL160W, strain elf1, active compounds read low 1.02 | locus YKL190W, strain CNB1, active compounds read low 1.02 | locus YKR001C, strain vps1, active compounds read low 0.993 | locus YKR026C, strain gcn3, active compounds read low 1.02 | locus YKR091W, strain srl3, active compounds read low 1.02 | locus YLL001W, strain dnm1, active compounds read low 1.01 | locus YLL026W, active compounds read low 1.02 | locus YLL041C, strain sdh2, active compounds read low 1.02 | locus YLR027C, strain aat2, active compounds read low 1.01 | locus YLR039C, strain RIC1, active compounds read low 1.11 | locus YLR058C, strain SHM2, active compounds read low 1.02 | locus YLR102C, strain apc9, active compounds read low 1.02 | locus YLR113W, strain HOG1, active compounds read low 0.951 | locus YLR221C, strain rsa3, active compounds read low 1 | locus YLR258W, strain gsy2, active compounds read low 1.01 | locus YLR262C, strain YPT6 (second series), active compounds read low 0.984 | locus YLR262C, strain YPT6, active compounds read low 1.1 | locus YLR268W, strain sec22, active compounds read low 0.986 | locus YLR320W, strain mms22, active compounds read low 1.01 | locus YLR342W, strain FKS1 (second series), active compounds read low 0.964 | locus YLR342W, strain FKS1, active compounds read low 1.01 | locus YLR357W, strain rsc2, active compounds read low 1.03 | locus YLR370C, strain arc18, active compounds read low 1 | locus YLR371W, strain rom2, active compounds read low 0.992 | locus YLR384C, strain iki3, active compounds read low 1.02 | locus YLR418C, strain cdc73, active compounds read low 1.09 | locus YML016C, strain PPZ1, active compounds read low 1.01 | locus YML032C, strain rad52, active compounds read low 0.991 | locus YML120C, strain ndi1, active compounds read low 1.01 | locus YML124C, strain tub3, active compounds read low 1.01 | locus YMR058W, strain fet3, active compounds read low 1.02 | locus YMR078C, strain ctf18, active compounds read low 1.02 | locus YMR125W, strain sto1, active compounds read low 1.04 | locus YMR129W, active compounds read low 1.01 | locus YMR205C, strain PFK2, active compounds read low 1.03 | locus YMR223W, strain ubp8, active compounds read low 1.02 | locus YMR231W, strain pep5, active compounds read low 1.02 | locus YMR307W, strain GAS1, active compounds read low 0.976 | locus YNL067W, strain RPL9B, active compounds read low 1.05 | locus YNL071W, strain lat1, active compounds read low 1 | locus YNL128W, strain TEP1, active compounds read low 1.03 | locus YNL183C, strain NPR1, active compounds read low 0.994 | locus YNL209W, strain ssb2, active compounds read low 1.01 | locus YNL233W, strain BNI4, active compounds read low 1.03 | locus YNL248C, strain rpa49, active compounds read low 1.01 | locus YNL250W, strain rad50, active compounds read low 1.04 | locus YNL271C, strain bni1, active compounds read low 1.03 | locus YNL298W, strain CLA4, active compounds read low 1.07 | locus YNL307C, strain MCK1, active compounds read low 1.03 | locus YNL322C, strain KRE1 (second series), active compounds read low 1.04 | locus YNR049C, strain mso1, active compounds read low 1.02 | locus YNR052C, strain pop2, active compounds read low 1.03 | locus YOL012C, strain htz1 1.33 | locus YOL147C, strain pex11, active compounds read low 1 | locus YOR001W, strain rrp6, active compounds read low 1.02 | locus YOR061W, strain CKA2, active compounds read low 1.02 | locus YOR069W, strain VPS5, active compounds read low 1.02 | locus YOR070C, strain gyp1, active compounds read low 1.03 | locus YOR080W, strain dia2, active compounds read low 1.01 | locus YOR083W, strain WHI5, active compounds read low 1.02 | locus YOR106W, strain vam3, active compounds read low 1.03 | locus YOR136W, strain idh2, active compounds read low 1.01 | locus YOR144C, strain elg1, active compounds read low 1.01 | locus YOR184W, strain ser1, active compounds read low 1.03 | locus YOR231W, strain MKK1, active compounds read low 0.997 | locus YOR265W, strain rbl2, active compounds read low 1.02 | locus YOR270C, strain vph1, active compounds read low 0.997 | locus YOR290C, strain snf2, active compounds read low 1.02 | locus YOR316C, strain cot1, active compounds read low 1.01 | locus YPL051W, strain arl3, active compounds read low 1 | locus YPL078C, strain atp4, active compounds read low 1.04 | locus YPL106C, strain sse1, active compounds read low 1.03 | locus YPL240C, strain hsp82, active compounds read low 1.01 | locus YPL256C, strain CLN2, active compounds read low 1.05 | locus YPR119W, strain clb2, active compounds read low 1.01 | locus YPR141C, strain kar3, active compounds read low 1.02 | locus YPR163C, strain tif3, active compounds read low 1.02 | locus YPR167C, strain met16, active compounds read low 1.03 | strain wtn01, active compounds read low 1
active: locus YKL009W, strain mrt4, active compounds read low 1.45 [resistant] | locus YKL068W, active compounds read low 1.21 [resistant] | locus YKL085W, strain MDH1 (second series), active compounds read low 1.09 [resistant] | locus YKL085W, strain MDH1, active compounds read low 1.09 [resistant]
